IMPase inh: IMPase inhibition in cells; CHO-M1 cells, IP1 accumulation, HTRF TR-FRET ratio; inhibition (IP1 accumulation), % at 46.1 µM; AID 901; 120,000 tested, under 10 active; active means well fitted curve in the direction sought with a large enough effect in the signal ratio, not every such curve was filed as active; inconclusive means small, poorly fitted or top-dose-only effect, or a change in a side signal; inactive means no such curve, though single readings can be large or run the other way; the % refers to the signal ratio;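 further: cells stimulated with carbachol in lithium chloride buffer; plate controls were DMSO basal wells for no effect and reference inhibitor wells for full effect; higher means more IMPase inhibition seen as more IP1 and lower FRET ratio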
Target sequence (P97697 whole entry, looked up): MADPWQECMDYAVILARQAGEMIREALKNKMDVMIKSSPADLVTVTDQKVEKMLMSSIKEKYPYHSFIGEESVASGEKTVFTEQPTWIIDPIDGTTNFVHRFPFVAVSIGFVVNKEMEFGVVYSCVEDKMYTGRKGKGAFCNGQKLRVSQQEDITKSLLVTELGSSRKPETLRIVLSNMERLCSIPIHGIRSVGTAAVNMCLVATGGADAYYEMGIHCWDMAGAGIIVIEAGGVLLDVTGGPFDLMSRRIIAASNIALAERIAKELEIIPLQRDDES
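The IP-One HTRF competitive assay in carbachol-stimulated CHO-M1 cells quantifies cellular IP1. Compounds spanned up to 46 uM final, and activity is expressed as AC50 from concentration-response fits of the ratio and donor data.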
HPGD inh: HPGD (human) dehydrogenase inhibition | P15428 | purified HPGD, NADH fluorescence kinetic, PGE2 substrate | Potency, µM, for the others: at the highest dose activity change, negative = inhibition, hits mostly inhibitors | actives 4.3% (n = 150,000); further: potency means the concentration at half of the fitted maximal effect
Target sequence (P15428 whole entry, looked up): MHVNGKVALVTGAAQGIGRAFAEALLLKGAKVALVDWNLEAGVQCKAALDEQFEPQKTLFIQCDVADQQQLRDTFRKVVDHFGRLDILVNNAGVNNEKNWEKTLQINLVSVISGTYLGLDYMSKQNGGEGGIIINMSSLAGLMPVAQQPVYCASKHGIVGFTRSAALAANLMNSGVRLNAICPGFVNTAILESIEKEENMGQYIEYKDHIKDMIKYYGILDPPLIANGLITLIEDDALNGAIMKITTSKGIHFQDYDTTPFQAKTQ
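20 nM HPGD preincubated 15 min at room temperature with compound in 50 mM Tris-HCl pH 8, 0.01% Tween 20. Started with 1 mM NAD+ and 30 uM prostaglandin E2; NADH fluorescence (360/450 nm) read 5 times over 30-s intervals, last minus first.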
PNC assembly inh: inhibitors of perinucleolar compartment assembly. PC3M PTB-GFP, PNC prevalence imaging, 16 h; stronger effect = lower value. actives 3.1% (n = 140,000). activity change (PNC), negative = inhibition, % at 10 µM;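 active means readout at or below -70, meaning at least 70% loss of cells showing the perinucleolar compartment, a nuclear body marking cancer cells; inconclusive means readout between -30 and a set limit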;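 further: plate controls were DMSO wells for no effect and camptothecin positive control wells for full effect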
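Read-out is percentage of cells bearing a perinucleolar compartment, from automated 20x imaging of fixed, Hoechst-stained PC3M PTB-GFP cells. Cells were seeded 4 h, then exposed 16 h to compound (23 nl of library stock) in duplicate plates.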
Lamin A splicing: changes lamin A minigene splicing in HeLa cells; HeLa LMNA splicing GFP/RFP minigene ratio, 48 h; Potency, µM (top dose mostly 46.1 µM), without a hit: top-dose ratio change, negative = inhibition, most hits filed as inhibitors; actives 0.01% (n = 200,000); active means well fitted inhibition curve with a large enough effect in the signal ratio, with a control signal flat, not every such curve was filed as active; inconclusive means small, poorly fitted or top-dose-only effect, or effect the other way, or a change in a side signal; the % refers to the signal ratio; further: potency means the concentration at half of the fitted maximal effect
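Read-out is the ratio of GFP to DsRed2 object intensity, acquired by 488 nm laser-scanning cytometry on HeLa lamin A-EGFP minigene reporter cells. Compound incubation 48 hrs at 37 °C in Opti-MEM with 2% FBS; DMSO 0.5% final.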
KinaseGlo FLuc: counter-screen: inhibitors of Kinase-Glo firefly luciferase | Q27757 | Kinase-Glo luciferase, ATP luminescence, 8 min | Potency, µM (top dose mostly 38.3 µM), for inactives: top-dose activity change, negative = inhibition, most hits filed as inhibitors | actives 0.28% (n = 200,000) | AID 1379; active means well fitted inhibition curve with a large enough effect; inconclusive means small, poorly fitted or top-dose-only effect; further: potency means the concentration at half of the fitted maximal effect; nearly all actives have a fitted effect of over 60% in size
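Luminescence was the read-out, taken after 8-minute incubation at ambient temperature. Luciferase turned over luciferin with 10 uM ATP in imidazole pH 7.2 buffer containing KCl, MgCl2, Tween 20 and BSA.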
ALDH1A1 block: inhibitors of human aldehyde dehydrogenase 1A1 | P00352 | Purified ALDH1A1, NADH fluorescence, propionaldehyde substrate | Potency, µM (titrated, usually from 75.3 µM), for inactives: at the top dose activity, negative = inhibition, most hits filed as inhibitors | actives 7.3% (n = 220,000) | AID 1030;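 further: potency means the concentration at half of the fitted maximal effect; plate controls were no enzyme wells and a reference inhibitor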
* marks the source's active call; other numbers are inactive results; ? = inconclusive; . = no result given; [ ] = dose if it differs, or a comment. Sampled rows, rich in hits. Any-hit rate of the full collection: about 10%. Unless noted, the call rests on the fitted dose curve; in most records, active means well fitted inhibition curve with a large enough effect (not every such curve was filed as active); inconclusive means small, poorly fitted or top-dose-only effect, or another doubt; inactive means no such curve, though single readings can be large or run the other way. Unless noted, on the % scale 0 is the no-effect control and ±100 the full control effect.

SMILES	IMPase inh	HPGD inh	PNC assembly inh	Lamin A splicing	KinaseGlo FLuc	ALDH1A1 block
CCOC(=O)c1nn(-c2ccccc2C)c(=O)c(C#N)c1C	-3	-2%	2	6%	-2%	4%
CC(=O)c1cccc(NC(=O)c2ccc(S(=O)(=O)N3CCCCC3)cc2)c1	0	-7%	6	-20%	4%	22µM*
CC1CCN(c2cc3c(cc2F)c(=O)c(S(=O)(=O)c2cccc(Cl)c2)cn3Cc2ccccc2)CC1	.	.	.	2%[46 µM]	.	.
COc1ccc(Cc2nn3c(-c4cc(OC)c(OC)c(OC)c4)nnc3s2)cc1	-5	22µM*	14	?	0%	11µM*
C=CCOC(=O)N[C@H](c1ccco1)C(C(C)=O)C(C)=O	.	-7%	.	.	-9%	-12%
COc1cc2c3nnc(-c4ccc(F)cc4)c-3cn(Cc3ccc(C)cc3)c2cc1OC	1	-16%	-17	-9%	2%	4.5µM*
COC(=O)c1ccc(-c2ccco2)n1Cc1nc(-c2ccc(OC)c(OC)c2)oc1C	11	?	?	?	-3%	7.9µM*
COc1ccc(N2C(=O)CC(N3CCOCC3)C2=O)cc1 (centres undefined)	7	-9%	?	0%	2%	25µM*
CN1CC(=O)N(CC(=O)Nc2ccc(SC(F)F)cc2)C1=O	.	.	.	-9%[9.22 µM]	1%	1%
CCOC(=O)N1CCC(N2CC34C=CC(O3)C(C(=O)O)C4C2=O)CC1 (centres undefined)	9	-12%	-108*	-6%	0%	5%
NCc1nnn(Cc2ccccc2)c1N	.	1%	.	.	0%[7.66 µM]	-11%[13.5 µM]
CN(C)c1ccc(/C=N/NC(=O)C2COc3ccccc3O2)o1 (centres undefined)	.	-11%	13	1%	0%	22µM*
Cn1c(-c2cccc(Br)c2)cnc1NCc1cccnc1	5[1.84 µM]	-25%	-10	-13%	2%	11µM*
O=C(NCc1ccccc1Cl)C(=O)NCC(c1cccs1)S(=O)(=O)c1cccs1 (centres undefined)	.	.	.	0%[46 µM]	.	.
CCNc1ncc2nc(-c3cccs3)c(=O)n(Cc3ccc(F)cc3)c2n1	.	.	.	-9%	.	?
O=C(CCN1C(=O)COc2ccccc21)NCCC1=CCCCC1	3	-13%	?	-11%	-2%	32µM*
CCOC(=O)C1=C(SCC(=O)Nc2ccccc2)NC(=O)C(C#N)C12CCCCC2 (centres undefined)	6	-5%	18	14%	-5%	13µM*
CCN(CC)S(=O)(=O)c1cccc(NC(=O)c2cc3ccccc3o2)c1	10	-20%	9	?	0%	22µM*
COc1ccc(CSCCN)cc1Cl	0	3%	-96*	17%	-3%	3%
CCOc1ccccc1CNC(=O)c1ccc2nc(CCc3ccccc3)oc2c1	.	.	.	-5%[46 µM]	.	.
CN1C(=O)c2cccc3c(S(=O)(=O)Nc4ccccn4)ccc1c23	-1	-19%	-22	?	-1%	?
COc1ccc2nc(NC(=O)CSc3ccccc3)sc2c1	15	-29%	?	?	3%	28µM*
CCCCC(CC)COP(=O)(OCC(CC)CCCC)OCC(CC)CCCC (centres undefined)	.	-5%	.	.	.	-4%
CCOC(=O)C1Cn2c(nc3c(c2=O)C2(CCCC2)Cc2ccccc2-3)S1 (centres undefined)	4	?	-103*	?	2%	?
Cn1c(-c2ccccc2)cnc1NCc1cc2c(cc1[N+](=O)[O-])OCO2	.	-16%	14	-18%	-3%	13µM*
SMILES	IMPase inh	HPGD inh	PNC assembly inh	Lamin A splicing	KinaseGlo FLuc	ALDH1A1 block
CSc1ncccc1C(=O)OCc1ccccc1Cl	.	.	.	-4%[46 µM]	?	?
Cc1c(NC(=S)NC(=O)c2sc3ccccc3c2Cl)cccc1C(=O)O	.	.	.	-17%[46 µM]	-1%	25µM*
CNc1ccc(O)cc1	.	13µM*	.	.	.	2.2µM*
COc1nc(Oc2ccc(=O)n(-c3ccccc3)n2)nc(N(C)C)n1	0	.	.	.	.	.
CCC1CCc2nc3sc(C(=O)Nc4ccc(C)cc4)c(N)c3cc2C1 (centres undefined)	-5	.	.	.	.	.
O=C(c1ccc2c(=O)n(-c3ccccc3)c(=O)[nH]c2c1)N1CCN(c2ccc(F)cc2)CC1	5	-10%	-4	?	-5%	-8%

Source: PubChem BioAssay (National Center for Advancing Translational Sciences (NCATS))
